Screens: PubChem, National Center for Advancing Translational Sciences (NCATS)
A selection: hits, their analogues and other compounds. The true share with any hit is near 20%.
Shiga toxin inh – inhibitors of Shiga toxin in Vero cells. Vero cells, Shiga toxin protein synthesis inhibition reporter. inhibition, % at 38.7 µM. 290,000 tested, 9.2% active; in the data active = inhibition mostly above about 28%, no sharp cut-off; inactive = mostly below about 43%; also: 0% is about no effect
Pf growth 48h – P. falciparum growth inhibition at 48 hours (one generation); 310,000 tested, 5.9% active; P. falciparum luciferase growth in erythrocytes, 48 h; AID 504832; Potency, µM (series often up to 28.7 µM), inactives show at the highest dose activity change, negative = inhibition, most hits filed as inhibitors; also: potency is read from the fitted curve at half-maximal effect; % is scaled to controls: 0 for no effect and ±100 for the full control effect
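Luciferase-expressing parasites in RBCs, 2% Hct / 0.1% parasitemia final; RPMI 1640 + 0.5% Albumax; 37 C, 5% CO2, one generation; luminescence read-out, lower signal = inhibition.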
HCMV antiviral – blocks human cytomegalovirus replication. HFF cells, HCMV-luciferase reporter, 72 h; stronger effect = lower value. activity change, negative = inhibition, % at 57.5 µM. 410,000 tested, 4.5% active; in the data active = activity change below about -60%; inconclusive = no clear call, values can overlap the other calls; inactive = above about -39%; also: % is scaled to controls: 0 for no effect and ±100 for the full control effect
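After 16 h attachment at 37C, HFF cells received test compound and HCMV-luciferase (1 PFU/cell); reporter luminescence read 72 h later, data normalized against buffer-only and known inhibitor Salinomycin.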
Cycloheximide cs – affects cycloheximide protein synthesis inhibition readout, counter-screen. max response, %. 300,000 tested, 12% active. cell reporter, cycloheximide protein synthesis inhibition counterscreen; in the data active = max response mostly above about 13%, no sharp cut-off; inactive = mostly below about 14%; also: read at 38.3 µM for the half of the compounds with a filed dose; 0% is about no effect
Pf growth 96h – P. falciparum growth inhibition at 96 hours | P. falciparum luciferase reporter growth, 96 h | Potency, µM (top dose mostly 28.7 µM), for inactives: top-dose activity change, negative = inhibition, actives largely listed as inhibitors | AID 504834 | 320,000 tested, 6.9% active; also: potency is read from the fitted curve at half-maximal effect; % is scaled to controls: 0 for no effect and ±100 for the full control effect
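P. falciparum expressing integrated firefly luciferase grown in erythrocytes (2% hematocrit, 0.05% parasitemia final) with compounds for 96 hours at 37 C, 5% CO2. Growth inhibition read as loss of luminescence after adding luciferase detection reagent.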
* hit, by the source's call; i = inactive; ? = inconclusive; nt = no result shown. Unless noted, calls follow the shape of the dose curve; as a rule, active = well fitted inhibition curve with a large enough effect; inconclusive = small, poorly fitted or top-dose-only effect, or another doubt; inactive = no such curve, though single readings can be large or run the other way.

SMILES | Shiga toxin inh | Pf growth 48h | HCMV antiviral | Cycloheximide cs | Pf growth 96h
C[C@@H]1OC(Nc2ccc(N=Nc3ccccc3)cc2)[C@H](O)[C@H](O)[C@H]1O (stereo not given in full) | 52* | 129% | ? | 35* | 170%
Cc1ccc(N2C(=O)c3ccccc3C2Nc2ccccc2)nc1 (stereo not given) | 30 | nt | 28 | 10 | 10µM*
COC(=O)[C@@H](NC(=O)NC1CCCCC1C)C(C)C (stereo not given in full) | -4 | 3% | 32 | -2 | ?
O=C(Nc1ccccc1)c1cccnc1NCCc1ccccc1 | 12 | -13% | ? | 8 | ?
COc1cccc(NC(=O)c2cc([N+](=O)[O-])ccc2NCc2cccnc2)c1 | -7 | 10µM* | 0 | -2 | ?
COc1ccccc1NS(=O)(=O)c1cccc(NS(=O)(=O)c2cc(C(=O)O)ccc2OC)c1 | nt | nt | -102* | nt | nt
Cc1ccc(S(=O)(=O)NNC(=S)Nc2ccccc2)cc1 | 23 | 26% | -21 | 23* | nt
O=C(CSCc1ccc(Cl)c(Cl)c1)Nc1c[nH]c(=O)[nH]c1=O | -12 | -3% | -29 | -8 | 23%
Nc1cc(-c2ccc(Br)cc2)nc2cc(-c3ccccc3)nn12 | 93* | 29% | -3 | 24 | 4%
Clc1ccc(-c2ccc(CNCc3ccccn3)o2)cc1 | 24* | 1% | -19 | 21* | -13%
Oc1oc(-c2ccccc2)nc1C=NCc1ccncc1 | 2 | 9% | 65 | -2 | -13%
CCN(CC)C(=O)CSc1nc2ccccc2c(=O)n1Cc1ccco1 | nt | nt | -19 | nt | nt
Cn1nc([N+](=O)[O-])nc1Sc1nnc(-c2ccccc2)o1 | -8 | nt | -90* | 6 | ?
Clc1ccc(-c2csc(N/N=C/c3cccnc3)n2)c(Cl)c1 | -3 | 10µM* | -63* | -2 | 4.7µM*
N#C/C(=C/c1ccco1)c1nc2ccccc2s1 | 119* | 32% | 195 | 94* | -12%
CN(C)S(=O)(=O)c1ccc(/C(O)=C2/C(=O)C(=O)N(Cc3cccnc3)C2c2ccco2)cc1 (stereo not given) | -2 | 29% | -67* | -3 | 8.3µM*
Cc1ccc(NC(=O)COC(=O)CN2C(=O)NC3(CCCC3)C2=O)cc1F | nt | -10% | 25 | nt | -6%
COc1ccc(C2c3ccc(O)cc3Oc3ncn4nc(-c5ccccn5)nc4c32)cc1 (stereo not given) | 15 | ? | -37 | 4 | ?
COc1ccc(C)cc1NC(=O)CSc1nc(=O)n(Cc2cccnc2)c2c1CCC2 | nt | nt | -5 | nt | nt
CCCN(CCC)CCCNC(=S)Nc1ccc2nc(N3CCN(C)CC3)cc(C)c2c1 | -3 | -54% | -36 | -3 | ?
Cc1cccc(NC(=O)CCSc2nncn2C)c1 | 15 | 33% | -1 | -2 | 5%
Cc1cnn2c(C3CC3)ccnc12 | 1 | i | 17 | -5 | ?
Cc1ccc(NC(=O)CN2C(=O)N/C(=C/c3ccccc3OCc3cccc(C(=O)O)c3)C2=O)cc1 | 48* | 65% | 85 | 43* | -1%
CC(=O)OCc1c(C(F)(F)F)nn(C)c1Sc1ccccc1 | -11 | 1% | -9 | -5 | 36%
CCCN1C(=O)c2cc(C(=O)Nc3ccccc3CC)ccc2C1O (stereo not given) | -6 | nt | -1 | -5 | 10µM*
SMILES | Shiga toxin inh | Pf growth 48h | HCMV antiviral | Cycloheximide cs | Pf growth 96h
NC(=S)N/N=C/c1ccccc1OC(=O)/C=C/c1ccccc1 | 15 | ? | -110* | 2 | ?
CCCCN(C(=O)COC(=O)CSc1ccc([N+](=O)[O-])cc1)c1c(N)n(CCC)c(=O)[nH]c1=O | nt | 20% | -35 | nt | 25%
Cc1ccc(C)c(N2CCN(C3CCCCC3NS(=O)(=O)c3ccccc3)CC2)c1 (stereo not given) | -10 | ? | nt | -4 | 12µM*
O=[N+]([O-])c1ccc2nc(-c3ccncc3)[nH]c2c1 | 30 | 2.1µM* | 72 | 32* | 5.2µM*
C=C1CC[C@@H]2[C@](C)(CO)[C@H](O)CC[C@@]2(C)[C@@H]1C/C=C1/C(=O)OCC1O (stereo not given in full) | nt | nt | -77* | nt | nt
Cc1cc2ncc(-c3cccc(Br)c3)nc2cc1C | nt | nt | 133 | nt | nt
COc1ccc(-c2cc3ccc(OCC(=O)NCC4CCC(C(=O)O)CC4)cc3oc2=O)cc1 (stereo not given) | 29* | 52% | 48 | 27* | 118%
O=C(NCc1cc([N+](=O)[O-])ccc1O)c1cccnc1Sc1ccccc1 | -18 | ? | nt | -4 | 12µM*
O=C(N/N=C\C=C\c1ccc(Br)cc1)c1ccc2c(c1)OCO2 | 23* | -18% | -17 | 9.9* | 0%
